# Inconclusive results are not listed. Where a call stands in place of a potency, no number is given. Activity calls are given as the source filed them. Calls follow the shape of the dose curve; as a rule, active = well fitted cell-killing curve with a large enough effect in the repeat runs; inconclusive = weak or mixed curves, or effect the other way; inactive = flat fitted curve, though single readings scatter.
# Assay: qHTS RealTime-Glo MT Cell Viability Assay in HEK293 cells - 24 hour (AID 1224886); also: nearly all actives have a fitted effect of over 50% in size
# Settings: RealTime-Glo luminescence; series mostly up to 76.8 µM
# From the text: National Center for Advancing Translational Sciences [NCATS]
# NIH Chemical Genomics Center [NCGC]
# U.S. Environmental Protection Agency [EPA]
# National Institutes of Environmental Health Sciences [NIEHS]
# National Toxicology Program [NTP]
# U.S. Food and Drug Administration [FDA]
# Measure of cell viability is critical in the cell-base assay. Analysis of cell viability is necessary for the characterization of cell responses to cytotoxic drugs and environmental stress. A RealTime-Glo MT Cell Viability Assay to monitor cell viability in real time of continues cell culture during 40 hours of compound treatment was used to screen Tox21 10K library compounds in Hek293 cells. The RealTime-Glo MT Cell Viability Assay is a nonlytic, homogeneous, bioluminescent method to measure cell viability in real time using a simple, plate-based method. The assay involves adding NanoLuc luciferase and a cell-permeant prosubstrate to cells in culture. Viable cells reduce the proprietary prosubstrate to generate a substrate for NanoLuc luciferase. This substrate diffuses from cells into the surrounding culture medium, where it is rapidly used by the NanoLuc Enzyme to produce a luminescent signal. The signal correlates with the number of viable cells, making the assay well suited for cytotoxicity studies.
# Tox21 Assay Protocol Summary:
# The mixture of Hek293 cell suspension and reagents were dispensed at 600cells/6 ul/well in 1536-well tissue culture treated black solid bottom plates using a Multidrop dispenser. After the assay plates were incubated at a 37 C/5% CO2 incubator for 5 hours, 23 nL of compounds dissolved in DMSO, positive and negative controls was transferred to the assay plate by a pintool work station. The plates were incubated at 37 C for 40 hours. The luminescence intensity were measured at 0h, 8h, 16h, 24h, 32h and 40h time points using ViewLux plate reader during compound treatment.
# Potency is read from the fitted curve at half-maximal effect.
row,Compound,Potency
1,Cc1cc(OI)c(C(C)C)cc1-c1cc(C(C)C)c(OI)cc1C,inactive
2,COc1cc2ncnc(Nc3ccc(F)c(Cl)c3)c2cc1OCCCN1CCOCC1,9.52 µM (active)
3,CO[Si](C)(OC)OC,inactive
4,CCCCCC=CCC=CCCCCCCCC(=O)OCC,inactive
5,CCCCC(CC)COC(=O)COc1ccc(Cl)cc1C (stereo not given),inactive
6,O=C(O)Cc1ccc(-c2ccccc2)cc1,inactive
7,CC1CC(O)CC(C)(C)C1 (stereo not given),inactive
8,COc1cc2c(N3CCN(C(=O)Nc4ccc(OC(C)C)cc4)CC3)ncnc2cc1OCCCN1CCCCC1,9.52 µM (active)
9,CCC(C)(C)C1CCC(O)CC1 (stereo not given),inactive
10,CC(=N\O)/C(C)=N/O,inactive
11,Cc1cc(O)c2c(O)c3c(O)cccc3cc2c1,inactive
12,CC(Cl)C(Cl)Cl (stereo not given),inactive
13,CCOC(=O)[C@@H](C)Oc1ccc(Oc2nc3ccc(Cl)cc3o2)cc1,21.9 µM (active)
14,CC(C)c1nnc2ccc(-c3ocnc3-c3cc(F)ccc3F)cn12,19.5 µM (active)
15,C/C(=N/NC(=O)c1ccncc1)C(=O)O,inactive
16,O=C(/C=C/c1ccccc1)OCCCc1ccccc1,inactive
17,Cc1oc(C)c(C(=O)Nc2ccccc2)c1C,34.7 µM (active)
18,CC(C)(O)c1ccccc1CC[C@@H](SCC1(CC(=O)O)CC1)c1cccc(/C=C/c2ccc3ccc(Cl)cc3n2)c1,inactive
19,CCCCCCOC(=O)CCCCCCCC(=O)OCCCCCC,inactive
20,CCNC(=O)N1CCN(CCCC(c2ccc(F)cc2)c2ccc(F)cc2)CC1,16.9 µM (active)

row,Compound,Potency
1,O=C(O)c1snc(Cl)c1Cl,inactive
2,CCC(C)(O)CCC=C(C)C (stereo not given),inactive
3,CCC1(C)CC(=O)NC1=O (stereo not given),inactive
4,CCOC(=N)CC(=O)OCC,inactive
5,Nc1ccc(S(=O)(=O)O)cc1,inactive
6,CC(C)CCCC(=O)O,inactive
7,CCCCN(CCCC)C(=S)SSC(=S)N(CCCC)CCCC,48.5 µM (active)
8,O=C(O)c1cccc(O)c1,inactive
9,C[C@]12CCC(=O)C=C1C=C[C@@H]1[C@@H]2CC[C@@]2(C)[C@H]1CC[C@@]21CCC(=O)O1,inactive
10,OCCSc1ccccc1,inactive
11,Oc1ccc(Nc2ccccc2)cc1,21.9 µM (active)
12,O=C(CCC1CCN(Cc2ccccc2)CC1)c1ccc2c(c1)NCCCC2,9.52 µM (active)
13,CCC(C(=O)OCCN(CC)CC)c1ccccc1 (stereo not given),inactive
14,CCc1nn(CCCN2CCN(c3cccc(Cl)c3)CC2)c(=O)n1CCOc1ccccc1,8.49 µM (active)
15,CCn1cc(C(=O)O)c(=O)c2cc(F)c(N3CCNCC3)nc21,inactive
16,COC(=O)CC(=O)C(C)(C)C,inactive
17,CCOc1cc(N)c(Cl)cc1C(=O)NCC1CN(Cc2ccc(F)cc2)CCO1 (stereo not given),15.1 µM (active)
18,CC(C)C(=O)O,inactive
19,CCC(C)=O,inactive
20,Cc1cc(C(=C2C=CC(=Nc3ccc(S(=O)(=O)O)cc3S(=O)(=O)O)C=C2)c2ccc(Nc3ccc(S(=O)(=O)O)cc3)cc2)ccc1N,inactive

# From PubChem BioAssay (Tox21)
